Experimental findings from PubChem BioAssay AID1233 (SRMLSC, 2008) are described below.

Entries with a potency or affinity are not part of this list. A number with no mark means an inactive call.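 How the source made its calls: active means a dose-response curve fit returns a half-maximal inhibitory concentration, extrapolated values included; inactive means the fit returns no such concentration.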

The target in this experiment is HMG-CoA reductase [Enterococcus faecalis] (UniProt Q9FD70). Put plainly: class II HMG-CoA reductase inhibition potency – biochemical, Enterococcus faecalis, confirmation (AID 1233).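 Further: 0% = full reaction carrier wells and 100% = background wells lacking mevalonate.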 The following applies: purified E. faecalis HMGR, NADPH absorbance 340 nm kinetics; series mostly up to 100 µM; inhibition: at the top concentration.
In the case of `COc1ccc(OC)c(-n2nnnc2SCC(=O)Nc2ccccc2N2CCOCC2)c1`, the inhibition (usually the relative decrease from the control value, in per cent) was -5.58%.
On to `O=C(Nc1ccccc1)N1C2CCC1CC(O)(c1cccnc1)C2` (stereo not drawn), for which the “inhibition” value was -2.14%.
On to `Cc1ccsc1C(=O)C1CCCN(Cc2cc(F)ccc2-n2cccn2)C1` (stereo not drawn), for which the “inhibition” value was -5.9%.
Turning to `CC1CN(C(=O)c2ccncc2)CC(C)O1` (stereo not drawn), the “inhibition” value was 1.13%.
For `COC(=O)c1ccccc1NC(=O)NCc1ccco1`, the “inhibition” value was -2.25%.
The value for `O=C(COCc1nc2ccccc2c(=O)[nH]1)NCC1CCCCC1` was -3.54%.
With `CCOc1ccc(C2C(C#N)=C(N)Oc3cc(C)oc(=O)c32)cc1` (stereo not drawn), the “inhibition” value is -1.84%.
Next, `Nc1c(C(=O)c2ccccc2)sc2c1c(=O)[nH]c(=O)n2-c1ccccc1`: -2.21%; `COc1ccc(N2C(=O)C(CN3CCCCC3)C2c2ccccc2)cc1` (stereo not drawn): -6.91%.
The value for `COCCN(C(=O)CNC(=O)c1cccs1)C(C(=O)NC1CCCCC1)c1ccco1` (stereo not drawn) was -0.13%; that for `CCc1ccc(NC(=O)CN(c2cccc(C)c2)S(C)(=O)=O)cc1` was -1.92%; that for `COc1cccc(Nc2nc(C)cc(C)c2C#N)c1` was 0.73%.
As for `CC(C)NC(=O)c1ccccc1NC(=O)C(C)Oc1ccccc1` (stereo not drawn), the “inhibition” value was -3.55%.
For the compound `O=C(Oc1ccccc1O)c1cccc2ccccc12`, the “inhibition” value was -3.31%.
Next, `O=C(Nc1ccncc1)c1ccc(C(=O)Nc2ccncc2)cc1`: -3.46%; `COc1cccc(C2NC(=O)NC(O)(C(F)(F)F)C2C(=O)c2cccnc2)c1OC` (stereo not drawn): -8.84%; `COc1ccc(NC(=O)C2=C(C)NC(=O)NC2c2cccc(OC)c2OC)c(OC)c1` (stereo not drawn): -5.97%.
`Cc1cc(SCn2nnc3ccccc3c2=O)nc2ccccc12`: the “inhibition” value is 13%.
Consider `CCN(CC)S(=O)(=O)c1cccc(C(=O)N[C@H](C(=O)Nc2nc3ccccc3s2)C(C)C)c1`, for which the “inhibition” value was -9.14%.
For the compound `COCCCNC(=O)CN(c1cc(Cl)ccc1OC)S(=O)(=O)c1ccc(C)c([N+](=O)[O-])c1`, the “inhibition” value was 0.76%.
On to `CCN1CCN(CCC(=O)Nc2ccc3c(c2)OCO3)CC1`, for which the “inhibition” value was -5.86%.
For the compound `CC(C)c1ccc(NC(=O)COC(=O)/C=C/c2cccc(Br)c2)cc1`, the “inhibition” value was -6.09%.
Next, `COc1ccc(N2C(=O)CS/C2=C\[N+](=O)[O-])cc1`: -4.2%; `CN(C)c1ccc(N=C/C=C2\N(C)c3ccccc3C2(C)C)cc1`: 1.95%.
Next, `O=C(NC(NC(=S)Nc1ccccc1C(=O)O)C(Cl)(Cl)Cl)c1ccccc1` (stereo not drawn): -7.8%.
With `Brc1c(NC2=NCCN2)ccc2nccnc12`, the “inhibition” value was -4.78%.
Next, `Cc1cc(C)n(C2CC(=O)N(c3ccccc3)C2=O)n1` (stereo not drawn): -1.73%.
The value for `C=CCOc1ccc(Br)cc1CNC(C)(C)C` was -2.42%.
Next, `Cc1cccc(S(=O)(=O)Nc2ccc(-c3cn4ccccc4n3)cc2)c1`: -5.01%; `CCc1ccc(NC(=O)CN2C(=O)C(=O)N(Cc3ccccc3)C2=O)cc1`: -2.36%; `NNc1nc2c(Cl)ccc(Cl)c2s1`: -11.5%.
For the compound `O=C(Nc1ccc(N2CCOCC2)c(Cl)c1)c1ccc([N+](=O)[O-])o1`, the “inhibition” value was -10.3%.
The value for `CCNC(=O)CSc1nc2cc([N+](=O)[O-])ccc2n1-c1cccc(C(F)(F)F)c1` was -3.74%.
On to `CCCCN(C(=S)Nc1cccc(C)c1C)c1c(N)n(CCC)c(=O)[nH]c1=O`, for which the “inhibition” value is -2.1%.
Next, `S=C1NCCc2ccc(Cl)cc2C1c1ccccc1` (stereo not drawn): -3.66%; `S=C(NCCc1ccccc1)N1CCN(Cc2ccccc2)CC1`: -0.76%; `CN(CCC#N)C(=O)COC(=O)c1ccc(Cl)c(S(=O)(=O)N(C)c2ccccc2)c1`: 2.03%.
The value for `O=C(COC(=O)c1ccc[nH]c1=O)NC1CCCCCC1` was -0.24%.
